Results reported in the supplement of paper PMC6555819.

Tested on: LXRb homodimer (NR concentration 270 nM)
Assay: PBM binding z-score (relative to random genomic background probes); higher = stronger binding; sequences stand for … in GC…GCGATTGACAGCGTAGAATGAAGG
How it was run: (§1)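 On custom Agilent 4×180K arrays, double-stranded probes with 34-nt variable regions carried direct-repeat seeds, single-nucleotide variants, half-site ablations or random human genomic background. Ligand-free nuclear receptor dimers were applied for 1 h, and binding was read with antibodies against each partner (one per run). Binding z-scores come from regression-normalized fluorescence, with the random background probes as reference.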

| Sequence | PBM binding z-score |
| --- | --- |
| CGTCCAAGGTGAAAGGTCAGTGAAGAGATGACGG | -0.321 |
| ACTAGTTGGTCAACTGAGGTCACACACAATTCGG | 0.711 |
| TCTCCTAGGTCAACGATGGTCAGCTAATCTGCTA | 0.781 |
| CAAACTAGGTCACAGAGGTCAAGGTCCGTGCGTA | 1.33 |
| ACTCTGAGGACAAAGGTCAGAGCTACGCCAGTGA | 0.531 |
| TCATATAGGTAAACAGATGAAAGTCCGTAAGTTA | -0.0548 |
| GATACAGGGTCAGCTGGAGGCCAGAGTATGGAAA | -0.887 |
| AGAATGAGGTTATTAAGGTCAGGGAATTGCGGTC | 0.546 |
| TCGAGAAGGTTACCAATGGGGCATTCAGCTTTCT | -0.525 |
| TCGAGTAGGTAAGGGGCATTCAGAATGGCGTCGA | -0.693 |
| TCTCGGAGGACACGAAGGTCAGATCTTTCCAGAG | -0.544 |
| ATACCAAGGTGATCGTAAGGTCGTTGATACTAAC | -0.157 |
| CTACCAAGGTGAACAAGGTCGTTGATTACTATTC | -0.383 |
| AATACAGGATCATCGTAGGCCAGAGTACGCACAG | 0.414 |
| ATACCACGGTGATCGTGAGGTCGTTGATACTAAC | -0.0132 |
| GCTTGTAGATCAAGGTTAGGAAAGACTAAGCTAA | -0.511 |
| CGAACTAGGTCAGACCAGGACAGTGAAGGATGAT | -0.517 |
| CCGACTGGGGCAAAGGTTACCATTCTCAGTACGA | -0.949 |

Tested on: PPARa:RXRa (NR concentration 270 nM, RXRa partner concentration 90 nM)
Assay: as above
How it was run: as §1

| Sequence | PBM binding z-score |
| --- | --- |
| ATCTCAAGGTAAAGTTCAGTGAAAGATCGATAGA | 2.22 |
| GCTAGTTGGTTAGTAAAAGGTCACACACCGGTCG | 4.6 |
| CCTAGTTGGTCAGGAGGTCACTCACCGGATATGA | 3.54 |
| ACGAGCAGGCCAAGGGTCACTCAAGATTAGTCCG | 4.15 |
| TGAATGAGGTTATAAGTTCAGGGAACGTTGCAAA | 3.66 |
| ATTTCTAGGTAAGACTCAGTTCAGTGAAGAACGC | 0.972 |
| TCTATTAGTTGAAGGGCAACCGCCGAGTCCGTTT | 0.935 |
| TCTAGCAGGCCGGAGGGTCACTCAAGAGGTACGG | 1.69 |
| TCTCGGAGGACACGAAAGGTTAGAGCTCGACATC | 1.46 |
| ATATGTAGGTTACATCCGGGTCAATCAGGCTATG | 4.39 |
| GATACAGGGTAAAGGCCAGAGTACGCGTATTGAT | 2.46 |
| CCGACTGGGGCATAAGGTTGCCATAAGCCAGCCC | 0.636 |
| CCTCGGAGGACAGAAGGTCAGAGCAGTCCGCTTT | 2.04 |
| ACTATTAGGTGAGACGAGGGCAACCGATAGGTTG | 1.5 |
| CGAACTAGGTCACGAAAGGTCAAAGTCGAATGAC | 6.49 |
| CCTTACAGGTCACTCCAGGTTATAGCATCGGAGT | 4.75 |
| AGAATGAGGTTACCAAAGATCAGGGGAACGCTTG | 3.44 |
| GCATTTAGGTAATACAAGGTGAAAGTCCGATTGT | 1.27 |
| TTACCAAGGTGAGCTGAGGTCATTGATCCAACTC | 3.78 |
| AGAATGAGGATATTAAGATCAGGGAATTGCGGTC | -0.323 |

| Sequence | PBM binding z-score |
| --- | --- |
| ACTGTTAGTTGACTTAGGGCAACCGATACGACGC | 0.0221 |
| ATCTCTAGGTAACCATGTTCAGTGAATGCCGAAC | 0.518 |
| CGTCCAAGGTGAAAGGTCAGTGAAGAGATGACGG | 6.01 |
| ACTAGTTGGTCAACTGAGGTCACACACAATTCGG | 4.31 |
| TCTCCTAGGTCAACGATGGTCAGCTAATCTGCTA | 3.76 |
| CAAACTAGGTCACAGAGGTCAAGGTCCGTGCGTA | 6.48 |
| ACTCTGAGGACAAAGGTCAGAGCTACGCCAGTGA | 4.76 |
| TCATATAGGTAAACAGATGAAAGTCCGTAAGTTA | 1.14 |
| GATACAGGGTCAGCTGGAGGCCAGAGTATGGAAA | 4.47 |
| AGAATGAGGTTATTAAGGTCAGGGAATTGCGGTC | 4.4 |
| TCGAGAAGGTTACCAATGGGGCATTCAGCTTTCT | 2.11 |
| TCGAGTAGGTAAGGGGCATTCAGAATGGCGTCGA | 0.747 |
| TCTCGGAGGACACGAAGGTCAGATCTTTCCAGAG | 1.98 |
| ATACCAAGGTGATCGTAAGGTCGTTGATACTAAC | 1.71 |
| CTACCAAGGTGAACAAGGTCGTTGATTACTATTC | 2.45 |
| AATACAGGATCATCGTAGGCCAGAGTACGCACAG | -0.0183 |
| ATACCACGGTGATCGTGAGGTCGTTGATACTAAC | 0.958 |
| GCTTGTAGATCAAGGTTAGGAAAGACTAAGCTAA | 0.626 |
| CGAACTAGGTCAGACCAGGACAGTGAAGGATGAT | 3.36 |
| CCGACTGGGGCAAAGGTTACCATTCTCAGTACGA | 5.42 |

Tested on: PPARg:RXRa (NR concentration 180 nM, RXRa partner concentration 90 nM)
Assay: as above
How it was run: as §1

| Sequence | PBM binding z-score |
| --- | --- |
| ATCTCAAGGTAAAGTTCAGTGAAAGATCGATAGA | 1.97 |
| GCTAGTTGGTTAGTAAAAGGTCACACACCGGTCG | 2.08 |
| CCTAGTTGGTCAGGAGGTCACTCACCGGATATGA | 2.76 |
| ACGAGCAGGCCAAGGGTCACTCAAGATTAGTCCG | 5.95 |
| TGAATGAGGTTATAAGTTCAGGGAACGTTGCAAA | 2.09 |
| ATTTCTAGGTAAGACTCAGTTCAGTGAAGAACGC | 0.289 |
| TCTATTAGTTGAAGGGCAACCGCCGAGTCCGTTT | -0.454 |
| TCTAGCAGGCCGGAGGGTCACTCAAGAGGTACGG | 0.508 |
| TCTCGGAGGACACGAAAGGTTAGAGCTCGACATC | 0.441 |
| ATATGTAGGTTACATCCGGGTCAATCAGGCTATG | 5.98 |
| GATACAGGGTAAAGGCCAGAGTACGCGTATTGAT | 4.52 |
| CCGACTGGGGCATAAGGTTGCCATAAGCCAGCCC | 0.999 |
| CCTCGGAGGACAGAAGGTCAGAGCAGTCCGCTTT | 0.114 |
| ACTATTAGGTGAGACGAGGGCAACCGATAGGTTG | 1.44 |
| CGAACTAGGTCACGAAAGGTCAAAGTCGAATGAC | 10.5 |
| CCTTACAGGTCACTCCAGGTTATAGCATCGGAGT | 3.81 |
| AGAATGAGGTTACCAAAGATCAGGGGAACGCTTG | 2.74 |
| GCATTTAGGTAATACAAGGTGAAAGTCCGATTGT | 0.514 |
| TTACCAAGGTGAGCTGAGGTCATTGATCCAACTC | 1.69 |
| AGAATGAGGATATTAAGATCAGGGAATTGCGGTC | 0.311 |

| Sequence | PBM binding z-score |
| --- | --- |
| ACTGTTAGTTGACTTAGGGCAACCGATACGACGC | 0.731 |
| ATCTCTAGGTAACCATGTTCAGTGAATGCCGAAC | 0.664 |
| CGTCCAAGGTGAAAGGTCAGTGAAGAGATGACGG | 9.57 |
| ACTAGTTGGTCAACTGAGGTCACACACAATTCGG | 3.06 |
| TCTCCTAGGTCAACGATGGTCAGCTAATCTGCTA | 2.68 |
| CAAACTAGGTCACAGAGGTCAAGGTCCGTGCGTA | 10.1 |
| ACTCTGAGGACAAAGGTCAGAGCTACGCCAGTGA | 7.44 |
| TCATATAGGTAAACAGATGAAAGTCCGTAAGTTA | 1.36 |
| GATACAGGGTCAGCTGGAGGCCAGAGTATGGAAA | 3.91 |
| AGAATGAGGTTATTAAGGTCAGGGAATTGCGGTC | 3.54 |
| TCGAGAAGGTTACCAATGGGGCATTCAGCTTTCT | 0.146 |
| TCGAGTAGGTAAGGGGCATTCAGAATGGCGTCGA | 0.463 |
| TCTCGGAGGACACGAAGGTCAGATCTTTCCAGAG | 0.475 |
| ATACCAAGGTGATCGTAAGGTCGTTGATACTAAC | 0.613 |
| CTACCAAGGTGAACAAGGTCGTTGATTACTATTC | 1.12 |
| AATACAGGATCATCGTAGGCCAGAGTACGCACAG | 0.976 |
| ATACCACGGTGATCGTGAGGTCGTTGATACTAAC | 0.3 |
| GCTTGTAGATCAAGGTTAGGAAAGACTAAGCTAA | 0.0578 |
| CGAACTAGGTCAGACCAGGACAGTGAAGGATGAT | 6.07 |
| CCGACTGGGGCAAAGGTTACCATTCTCAGTACGA | 11.2 |
